Drawing on PubChem BioAssay AID2796 (The Scripps Research Institute Molecular Screening Center, 2010), this text covers activation for 94 compounds.

Structures are written as SMILES. The whole screen tested about 320,000 compounds, of which about 8,000 (2.5%) were called active. What follows is part of a selection rich in actives, with near analogues and random picks from the rest. Values without a mark were called inactive. Rule as the data show it: active = activation above about 47%; inactive = the rest.

The target in the test is Aryl hydrocarbon receptor (Homo sapiens) (UniProt P35869). Put plainly: AHR activators, primary screen, cell-based, luminescence, luciferase reporter, human (AID 2796).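 Also: 0% = vehicle wells and 100% = reference agonist.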 The settings on record: AHR-responsive luciferase reporter cells, at 5 µM, active compounds read high. For orientation: Reporter assays use an easily measured gene product as a stand-in for the process of interest.
Aryl hydrocarbon receptor (Homo sapiens), sequence (P35869 whole entry, looked up): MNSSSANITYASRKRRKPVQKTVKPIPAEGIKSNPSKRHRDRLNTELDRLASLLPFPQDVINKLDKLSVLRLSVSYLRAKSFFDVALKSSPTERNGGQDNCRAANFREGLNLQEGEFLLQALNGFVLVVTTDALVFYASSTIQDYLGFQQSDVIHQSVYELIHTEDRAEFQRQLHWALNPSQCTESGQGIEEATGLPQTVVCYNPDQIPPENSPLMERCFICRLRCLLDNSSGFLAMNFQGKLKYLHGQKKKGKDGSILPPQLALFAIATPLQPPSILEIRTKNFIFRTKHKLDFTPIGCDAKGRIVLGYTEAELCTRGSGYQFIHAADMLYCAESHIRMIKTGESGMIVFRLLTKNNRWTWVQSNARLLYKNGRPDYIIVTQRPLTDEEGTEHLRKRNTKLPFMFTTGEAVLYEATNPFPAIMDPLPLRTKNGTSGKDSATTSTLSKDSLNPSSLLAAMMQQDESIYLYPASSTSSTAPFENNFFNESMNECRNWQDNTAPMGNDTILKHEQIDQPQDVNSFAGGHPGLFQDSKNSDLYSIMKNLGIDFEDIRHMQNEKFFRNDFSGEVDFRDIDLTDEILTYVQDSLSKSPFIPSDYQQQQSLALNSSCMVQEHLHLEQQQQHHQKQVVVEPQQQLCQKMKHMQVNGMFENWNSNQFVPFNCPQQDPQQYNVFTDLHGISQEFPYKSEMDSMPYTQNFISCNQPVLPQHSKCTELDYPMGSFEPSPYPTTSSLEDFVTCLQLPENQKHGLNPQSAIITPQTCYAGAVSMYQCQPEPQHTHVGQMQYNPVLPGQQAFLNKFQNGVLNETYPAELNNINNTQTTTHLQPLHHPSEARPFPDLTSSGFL
For the compound `O=C(CSc1n[nH]c(-c2cccnc2)n1)Nc1ccnc2ccccc12`, the activation was 8.3%.
Regarding `C=CC[C@@H](Cc1ccc(F)cc1)C(=O)OC[C@H]1CCCN1C(=O)[C@H](CC=C)CC(=O)N(CCO)Cc1ccccc1`, the activation was -1.59%.
With `O=C(Nc1ccncc1)c1cc(-c2ccccn2)nc2ccc(Br)cc12`, the activation was 4.97%.
With `CC(OC(=O)CN1C(=O)c2ccccc2C1=O)C(=O)c1ccccc1` (centres undefined), the activation is 0.4%.
For the compound `Cc1ccccc1Nc1nnc(SCC(=O)c2cc3ccccc3o2)s1`, the activation is 26.2%.
Turning to `COc1ccc(S(=O)(=O)N2CCC(C(=O)NCc3ccco3)CC2)cc1C`, the activation was 0.76%.
Consider `N#Cc1ccc(C(=O)Nc2cccc3cccnc23)c(F)c1`, for which the activation is -3.07%.
Take `N#C/C(=C(/O)Cc1cccc2ccccc12)c1nc2ccccc2s1`: the activation was 9.95%.
Consider `Cc1cccc(NC(=O)c2nnn(-c3cccc(C(F)(F)F)c3)c2N)c1`, for which the activation was -4.69%.
Turning to `C/C(=N\N)c1c(-c2ccccc2)c2cc(Br)ccc2[nH]c1=O`, the activation is 2.69%.
Then `CCCCSc1nc2ccccc2[nH]1`, with 1.07%; and `CSc1nc(C)nc2c1c(=O)n(C)c(=O)n2C`, with 7.77%.
On to `COC(C[C@@H]1O[C@@H]1C(=O)[C@@H](C)OCc1ccccc1)OC`, for which the activation is -3.27%.
On to `Cc1c(C(=O)Nc2cccc(Cl)c2)cn2c(nc3ccccc32)c1C#N`, for which the activation is 7.03%.
With `O=c1c(-c2ccc(Cl)cc2)[n+]([O-])c2ccccc2n1OCc1nc2ccccc2[nH]1`, the activation is 24.5%.
As to `CCOc1ccccc1NC(=O)COc1ccc(S(=O)(=O)N2CCCC2)cc1`, the activation is 7.9%.
Regarding `COc1ccc(CCNC(=O)COc2ccc3c(c2)OCO3)cc1`, the activation was 10%.
Consider `CN(CCc1ccccc1)C(=O)c1cccc(NC(=O)Cc2ccc([N+](=O)[O-])cc2)c1`, for which the activation is -0.06%.
As for `Cc1cccc2nc(CSc3nc4[nH]ncc4c(=O)n3-c3cccc(Cl)c3)cc(=O)n12`, the activation was 2.86%.
For the compound `O=C(Nc1ccc(C(F)(F)F)cc1)c1cccc(-n2cnnn2)c1`, the activation is 102% (active).
Regarding `COc1c(Cl)cc(C(=O)Nc2ccc(Cl)cn2)cc1Cl`, the activation was 67.2% (active).
Turning to `Cc1nc(-c2ccc([N+](=O)[O-])cc2)c(-c2ccccc2)o1`, the activation was 1.84%.
The figure for `CCCCCCC(=O)Nc1nc(C)c(-c2csc(Nc3cccc(OC)c3)n2)s1` is 34.4%; for `Cc1nc(Cl)cc(N/N=C/c2ccccc2)n1` it is 23.2%; for `O=C(Nc1cccc(Cl)c1)C1CCCN(c2cnccn2)C1` (centres undefined) it is 82.4% (active).
Turning to `COc1cc2[nH]c(=S)n(Cc3ccc(C)o3)c(=O)c2cc1OC`, the activation was 73.8% (active).
On to `CC1CN/C(=C\C(=O)c2ccc(Br)cc2)C(=O)N1` (centres undefined), for which the activation was -14.4%.
As to `CCCn1c(=N)n(CC(=O)c2ccc(Cl)c(Cl)c2)c2ccccc21`, the activation was 66.2% (active).
Consider `CCOC(OCC)c1ccc(/C=C\c2nccc(N)n2)cc1`, for which the activation is 2.83%.
`COc1ccc(-c2csc(NC(=O)COC(=O)Cc3ccc(Cl)cc3Cl)n2)cc1`: the activation was 34.2%.
For `CN(C(=O)Cn1nnc(-c2ccc(F)cc2)n1)C1CCS(=O)(=O)C1` (centres undefined), the activation is -0.41%.
Turning to `COc1ccccc1-c1nnc(NC(=O)c2ccc3ncsc3c2)o1`, the activation was 48.6% (active).
Take `CC(C)(C)c1cc(C(=O)NCc2cccnc2)ccn1`: the activation was 5.21%.
Take `O=C(NCCCn1ccnc1)c1cc2c(s1)CCCC2`: the activation was 46.3%.
Consider `CCOc1ccc(NC(=O)Nc2cc(C)ccc2OC)cc1`, for which the activation is -5.37%.
Then `NC(=O)c1oc2ccccc2c1NC(=O)Cc1ccccc1`, with 0.99%; and `Nc1ccc2nn(-c3ccc(Cl)cc3)nc2c1`, with 109% (active).
Consider `COc1ccc(/C=N/n2c(C)cc(C)cc2=O)cc1`, for which the activation was -0.2%.
For `c1ccc(-n2nc3ccccc3n2)cc1`, the activation is -5.11%.
`Oc1ccccc1-c1cc(-c2ccc(Cl)cc2)n[nH]1`: the activation was 52.2% (active).
As for `CC(=O)Nc1nc2ccccc2n1Cc1ccc(C)cc1`, the activation is 1.47%.
With `O=C(Nc1ccccc1Cl)N1CCN(c2ccc3nncn3n2)CC1`, the activation was -1.87%.
On to `CN(CC(=O)NCCc1ccc(S(N)(=O)=O)cc1)CC(=O)Nc1ccc(F)c(F)c1F`, for which the activation was 1.42%.
As for `Cc1ccc2[nH]c(=O)c(CN(CC3COCCO3)C(=O)Nc3ccccc3C)cc2c1` (centres undefined), the activation is 9.5%.
In the case of `CC(C)C(=O)Nc1ccc2c(c1)oc1ccccc12`, the activation was 60.8% (active).
For the compound `COc1ccc(CCNc2nc(-c3cccc(NC(C)=O)c3)cs2)cc1OC`, the activation was 59% (active).
For the compound `COc1cc(OC)c(NS(=O)(=O)c2cn(C)cn2)cc1Cl`, the activation is -0.48%.
As for `NC(=O)N/N=C\c1cccs1`, the activation was -0.87%.
In the case of `COc1cccc2sc(N(CCCN(C)C)C(=O)C(c3ccccc3)c3ccccc3)nc12`, the activation was -0.96%.
Then `COC(=O)Cc1ccc(OCC(=O)Nc2ccc(OC(F)(F)F)cc2)cc1`, with 1.97%.
Take `O=C(Nc1cccnc1)c1ccc(Cl)c([N+](=O)[O-])c1`: the activation was -0.85%.
`CCOC(=O)c1nc(C)n(-c2ccc(Cl)cc2Cl)n1`: the activation is 2.68%.
As to `CC(C)Cn1c(CCC(=O)O)ccc1-c1cccs1`, the activation is -1.84%.
On to `COc1ccc2sc(-c3ccc(S(C)(=O)=O)cc3)c(C#Cc3cncn3C)c2c1`, for which the activation was 39.3%.
On to `Cc1noc(C)c1/C=N/Nc1ccc2ccccc2n1`, for which the activation was 83.3% (active).
On to `CCOc1ccccc1NC(=O)c1cccnc1`, for which the activation was 93.9% (active).
As for `CCOc1ccccc1NC(=O)Nc1cc(OC)ccc1OC`, the activation is 71% (active).
Consider `Cc1ccc(F)cc1NC(=O)CSCc1c(C)noc1C`, for which the activation is -0.17%.
As for `Cc1cccc(NC(=S)NCc2ccc3[nH]c4c(c3c2)CCCC4)c1`, the activation is 68% (active).
The figure for `CCc1ccccc1N(CC(=O)N1CCN(c2ccccc2F)CC1)S(C)(=O)=O` is -0.81%; for `COc1ccc2oc(=O)cc(-c3cc4ccccc4o3)c2c1` it is 18.4%; for `C#CCSc1nnc(-c2sc3ccccc3c2Cl)o1` it is 89.2% (active).
Then `CC1CCCCC1NCC(=O)Nc1ccccc1C(=O)Nc1ccccc1` (centres undefined), with -0.06%; and `CC[C@@]1(C(=O)OC)N[C@H](CN(C)C(C)=O)[C@@H]2C(=O)N(C)C(=O)[C@@H]21`, with -0.36%.
Consider `O=C(CN1CCN(c2ccc(Cl)cc2)CC1)NCc1cccs1`, for which the activation was -1.24%.
For the compound `O=C(Nc1ccc(S(=O)(=O)Nc2ccccn2)cc1)c1ccccc1`, the activation was -0.84%.
`O=C(c1snnc1-c1ccccc1)N1CCOCC1`: the activation was 2.54%.
Take `COc1ccc(CN2CCC(n3nccc3NC(=O)CCCc3ccccc3)CC2)cc1C`: the activation was -8.72%.
The figure for `COc1cc(OC)cc(-c2nc3ccccc3c(=O)n2NC(=O)c2cccnc2Cl)c1` is 4.93%; for `Cc1cccc(C(=O)Nc2nnc(Cc3c[nH]c4ccccc34)s2)c1` it is 22.8%; for `Cc1cs/c(=N\N=C\c2ccc(O)cc2)n1Cc1ccco1` it is 59.4% (active).
As for `CCOc1ccc(OCC)c(NC(=O)CN(C)S(=O)(=O)c2cccc3nsnc23)c1`, the activation is 53.7% (active).
For `COc1ccc(N2C(=O)c3ccccc3NC2c2ccc(OC)c(CN3CCOCC3)c2)cc1` (centres undefined), the activation is 4.09%.
As to `Cc1ccc(Br)c(NS(=O)(=O)c2cccc(C(=O)N3CCNC(=O)C3)c2)c1`, the activation was 1.33%.
Regarding `COc1ccccc1NC(=O)c1ccc(C)s1`, the activation is 26.2%.
The figure for `Cc1ccc(NC(=O)c2cnc(SCC(=O)NCC3CCCO3)n(C)c2=O)cc1` (centres undefined) is 16.3%; for `CN(c1ccccc1)c1ccc(/C=c2\s/c(=C(/C#N)C(=O)C(C)(C)C)n(Cc3ccco3)c2=O)cc1` it is 0.79%.
Take `S=C1NC(c2ccccc2)=NCN1c1ccc(Br)cc1`: the activation is 1.57%.
With `COc1ccccc1OCc1nc2ccccc2s1`, the activation was 45.1%.
Consider `COc1ccc(/C=N/NC(=O)c2cc(-c3cccc(C)c3)nc3ccccc23)cc1O`, for which the activation is 21.2%.
The figure for `Cc1c(CN2CCC(CO)(CCOc3ccccc3)CC2)[nH]c2ccc(Cl)cc12` is 6.78%; for `COC(=O)[C@]1(C)N[C@H](CN(C)C(=O)c2ccc(C(C)(C)C)cc2)[C@@H]2C(=O)N(C)C(=O)[C@@H]21` it is 0.09%.
With `O=C(O)c1cccc(NC(=S)N/N=C/c2c[nH]c3ccccc23)c1`, the activation was 22%.
For `Cc1ccccc1N1CCN(C2CCCN(C(=O)c3cn4c(C)cccc4n3)C2)CC1` (centres undefined), the activation is 1.46%.
`Cn1c(S(=O)(=O)O)nc2ccccc21`: the activation is 3.28%.
On to `COc1ccc(C(C(O)C(=O)c2c[nH]c3ccccc23)N2CCN(c3ccccc3)CC2)cc1` (centres undefined), for which the activation was 12.8%.
As to `COc1ccc(NCCc2ccccn2)cc1`, the activation was 4.86%.
Then `Cc1ccccc1NCC(=O)N/N=C\c1ccc([N+](=O)[O-])s1`, with 56.7% (active); and `COc1ccccc1C1=CC(=O)CCC1`, with 0.36%; and `Cc1noc(C)c1S(=O)(=O)N(C)C[C@H]1Oc2c(NC(=O)Nc3ccc4c(c3)OCO4)cccc2C(=O)N([C@H](C)CO)C[C@@H]1C`, with 0.19%.
Consider `Cc1cc(C)n(CC(O)COc2ccc(C(C)(C)C)cc2)n1` (centres undefined), for which the activation was 1.06%.
In the case of `CCCCCC(=O)N1CCN(S(=O)(=O)c2ccc3c(c2)OCCCO3)CC1`, the activation is 1.73%.
In the case of `COCCNc1nc(-c2ccccc2)nc2c1oc1ccccc12`, the activation was 88.9% (active).
In the case of `Cc1ccc(Nc2nc(-c3ccc(O)cc3O)cs2)nc1`, the activation is 16.5%.
